# Screens from PubChem.
# Dicer processing = blocks human Dicer maturation of pre-miR-21; z-score at 25 µM; Q9UPY3; 47,000 compounds, 6% hits; cat-ELCCA pre-miR-21 Dicer processing, chemiluminescence; hits give high values; in the data active = z-score above about 3, passing the limit was not always enough;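 also: plate controls were vehicle for no effect and no enzyme for full effect; higher signal means more uncleaved substrate so more Dicer inhibition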
# Target sequence (Q9UPY3 whole entry, looked up): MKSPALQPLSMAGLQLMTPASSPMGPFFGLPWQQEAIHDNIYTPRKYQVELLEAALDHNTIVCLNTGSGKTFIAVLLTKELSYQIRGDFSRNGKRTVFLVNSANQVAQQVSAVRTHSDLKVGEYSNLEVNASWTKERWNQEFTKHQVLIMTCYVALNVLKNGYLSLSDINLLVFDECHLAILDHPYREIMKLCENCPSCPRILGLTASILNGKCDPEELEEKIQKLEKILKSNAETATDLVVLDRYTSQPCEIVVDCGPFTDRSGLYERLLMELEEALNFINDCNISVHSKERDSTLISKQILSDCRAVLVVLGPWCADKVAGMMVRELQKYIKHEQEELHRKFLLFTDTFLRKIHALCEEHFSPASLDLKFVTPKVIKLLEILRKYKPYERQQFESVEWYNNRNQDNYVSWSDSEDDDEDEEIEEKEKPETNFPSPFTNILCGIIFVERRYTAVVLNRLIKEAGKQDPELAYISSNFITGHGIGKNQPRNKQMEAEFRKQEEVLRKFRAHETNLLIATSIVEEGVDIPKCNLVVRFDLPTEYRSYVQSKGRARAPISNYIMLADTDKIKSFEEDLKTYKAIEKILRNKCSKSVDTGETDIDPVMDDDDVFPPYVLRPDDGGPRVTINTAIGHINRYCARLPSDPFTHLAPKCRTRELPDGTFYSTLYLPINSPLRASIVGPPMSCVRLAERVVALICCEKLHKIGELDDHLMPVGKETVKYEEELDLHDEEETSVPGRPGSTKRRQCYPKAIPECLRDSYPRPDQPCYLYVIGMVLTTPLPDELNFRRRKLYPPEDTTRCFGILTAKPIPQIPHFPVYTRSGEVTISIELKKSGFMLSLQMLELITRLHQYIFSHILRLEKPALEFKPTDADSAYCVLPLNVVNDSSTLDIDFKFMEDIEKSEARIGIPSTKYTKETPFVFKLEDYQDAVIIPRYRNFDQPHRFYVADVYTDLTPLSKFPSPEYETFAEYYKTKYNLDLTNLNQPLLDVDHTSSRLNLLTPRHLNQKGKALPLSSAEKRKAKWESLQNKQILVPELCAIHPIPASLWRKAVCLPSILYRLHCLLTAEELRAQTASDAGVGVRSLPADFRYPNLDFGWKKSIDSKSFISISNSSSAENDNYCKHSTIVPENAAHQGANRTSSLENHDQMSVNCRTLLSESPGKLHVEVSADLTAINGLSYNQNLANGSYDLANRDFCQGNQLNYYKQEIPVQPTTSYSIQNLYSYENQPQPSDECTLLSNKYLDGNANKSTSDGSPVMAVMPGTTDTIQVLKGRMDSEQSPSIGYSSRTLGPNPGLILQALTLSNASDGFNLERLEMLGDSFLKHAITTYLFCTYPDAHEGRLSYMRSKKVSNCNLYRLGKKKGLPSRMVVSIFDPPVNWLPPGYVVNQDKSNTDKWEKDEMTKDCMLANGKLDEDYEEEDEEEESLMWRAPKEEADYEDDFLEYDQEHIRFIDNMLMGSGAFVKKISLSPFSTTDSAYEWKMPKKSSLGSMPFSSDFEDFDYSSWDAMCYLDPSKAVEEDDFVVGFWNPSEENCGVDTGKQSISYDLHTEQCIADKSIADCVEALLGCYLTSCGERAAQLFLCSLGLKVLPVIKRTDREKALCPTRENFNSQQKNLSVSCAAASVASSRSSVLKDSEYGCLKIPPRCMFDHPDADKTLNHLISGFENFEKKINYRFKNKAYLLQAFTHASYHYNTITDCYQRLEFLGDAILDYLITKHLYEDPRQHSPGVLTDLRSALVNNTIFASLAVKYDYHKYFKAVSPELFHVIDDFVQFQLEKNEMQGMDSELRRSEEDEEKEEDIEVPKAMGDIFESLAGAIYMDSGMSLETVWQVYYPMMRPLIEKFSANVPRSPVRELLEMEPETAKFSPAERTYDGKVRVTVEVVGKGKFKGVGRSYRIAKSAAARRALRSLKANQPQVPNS
# Starred values were filed as active, the others as inactive; ! = not confirmed by another sample. The sample as a whole holds a higher share of hits than the screen did.
SMILES,Dicer processing
Cc1ccc(-c2nc(OC(=O)N(C)C)cc(C(F)(F)F)n2)cc1Cl,0.06
O=c1c2ccccc2nc(/C=C/c2ccco2)n1-c1cccc(O)c1,2.16
Cc1onc(-c2ccccc2Cl)c1C(=O)Nc1ccc(Cl)cc1C(=O)c1ccccc1,-0.94
CC1=C(C#N)C(c2cnc[nH]2)C2=C(CCCC2=O)N1 (configuration not stated),-0.69
CN(C)C(=O)Oc1noc2ccc(Cl)cc12,0.46
CC1(C)SCN2C(=S)N(c3ccc([N+](=O)[O-])cc3)C(=O)C21 (configuration not stated),-1.5
CNC(=S)NNC(=O)C1C2CCN(CC2)C1SCc1ccc(Cl)cc1 (configuration not stated),-0.85
COc1cccc(CNC2CN3CCC2CC3)c1OC (configuration not stated),-1.2
CC(=O)OC1CCC2(C)C3C(=O)CC4(C)C(=O)CCC4C3CC[C@@]2(C)C1 (some centres not stated),0.34
CNc1ccc(Br)cc1C(=O)c1ccc(Cl)cc1,-2.13
CC(C)C1(C)N=C(c2ncccc2C(=O)O)NC1=O (configuration not stated),3.2*
Cc1ccc(NC(=S)N2CCOC2c2cccnc2)cc1Cl (configuration not stated),0.89
CCOC(=O)c1c(C)nc2c(C3CCCN3C)cccn12 (configuration not stated),-0.52
O=c1c2ccccc2nc(/C=C/c2ccc3c(c2)OCO3)n1-c1ccccc1O,2.68
CCOC(=O)C1=C(N)Oc2c(c(=O)oc3ccccc23)C1c1ccc(OC)cc1 (configuration not stated),3.03*
CCC1(C(=O)c2ccc(F)cc2)C2c3cc(Br)ccc3OC(=O)C21C(=O)OC (configuration not stated),3.37*
O=C(CNC1CCCCC1)c1ccc(O)c(O)c1,10.3*
O=C(O)c1cn(Cc2ccc(Cl)cc2)c2ccccc12,0.07
COc1ccc(CSC2C(C(=O)NNC(=O)c3ccccc3)C3CCN2CC3)cc1 (configuration not stated),1.36
S=C1NC2=C(CCc3ccccc32)C(c2cccnc2)N1 (configuration not stated),-0.78
O=C1/C(=C\c2ccc(C(F)(F)F)cc2)N2CCC1CC2,0.28
COc1ccc(NC(=S)NNC(=O)C2(O)CN3CCC2CC3)cc1 (configuration not stated),2.51
C[C@]12CC[C@H](O)C[C@H]1CC[C@@H]1[C@@H]2CC[C@]2(C)[C@@H](C3=CC(=O)OC3)CC[C@]12O,0.23
O=[P@]1(N(CCCl)CCCl)NCCCO1,-0.61
CCC(=O)OC1CCC2C3CCC4=CC(=O)CCC4(C)C3CCC12C (configuration not stated),-1.88
SMILES,Dicer processing
CCOC(=O)C1=C(C)OC(N)=C(C#N)C12C(=O)Nc1ccccc12 (configuration not stated),2.18
CCCCn1c(N)c(C(=O)OC)c2nc3ccccc3nc21,-7.15
Clc1ccc(CN2CCN(Cc3ccccc3Cl)CC2)cc1,1.28
Clc1ccc(CN2CCN(Cc3ccc4c(c3)OCO4)CC2)cc1,-1.74
C/C(=C\c1ccc([N+](=O)[O-])cc1)[N+](=O)[O-],2.74
Cc1cc(OC(=O)N(C)C)nc(SCc2c(F)cccc2Cl)n1,0.04
CCc1ccc(CN2CCN(Cc3cc(Br)ccc3O)CC2)cc1,0.95
c1cc2c(cc1CCNCc1ccc3c(c1)OCO3)OCO2,2.46
CCOc1ccccc1Oc1coc2cc(OC(=O)N(C)C)ccc2c1=O,3.36*
COc1ccc(Br)c(NC2=NCCS2)c1,-0.17
Clc1cc(Cl)cc(NC2=NCCS2)c1,3.72*!
Cc1ccc(-n2c(=S)[nH]c3cccc(F)c3c2=O)cc1C,1.76
O=C1NC(=O)C(=Cc2ccc(Cl)cc2Cl)C(=O)N1,-2.89
c1ccc(CCNCc2ccc3c(c2)OCO3)cc1,-0.43
CCOC(=O)C1=C(N)Oc2c(c(=O)oc3ccccc23)C1c1ccccc1 (configuration not stated),6.54
CC12CCC3C(CC4OCC35CCC(O)C[C@]45Br)C1CCC2O (some centres not stated),-2.21
S=C(Nc1ccc(Cl)cc1Cl)N1CCCC1c1cccnc1 (configuration not stated),-0.68
C[C@@]12C[C@H](O)CCN1CCc1ccccc12,0.35
c1ccc2sc(Cc3cn4ccccc4n3)nc2c1,0.03
OCC12COC3c4ccccc4C(OC1)N32 (configuration not stated),5.63*
Fc1cccc(Cl)c1CN1CCN(Cc2c(F)cccc2Cl)CC1,-3.91
CCc1ccccc1-n1c(=S)[nH]c2ccccc2c1=O,-0.47
COc1ccc(Br)cc1/C=C(\C)[N+](=O)[O-],0.05
CNC(=O)O/N=C1\CC(C)(C)Cc2csc(SC)c21,2.63
COCCOC(=O)C1=C(C)OC(N)=C(C#N)C12C(=O)Nc1ccccc12 (configuration not stated),3.76*
SMILES,Dicer processing
CCC(C)n1[nH]c(=O)c2c1NC(=O)CSC2c1ccc(OC(C)C)cc1 (configuration not stated),-0.71
CC1(C)CSC(Nc2ccccc2F)=N1,0.9
Clc1cccc(Cl)c1NC1=NCCS1,2.3
Cc1ccc(-n2c(/C=C/c3ccc([N+](=O)[O-])o3)nc3ccccc3c2=O)cc1,3.04*
COc1ccc(CSC2C(C(=O)NNC(=O)c3ccc(Cl)cc3Cl)C3CCN2CC3)cc1 (configuration not stated),-0.38
COc1cccc(CN2CCN(Cc3cc(Br)ccc3O)CC2)c1,3.4*
CN[C@@H]1[C@@H](O)[C@@H](O[C@@H]2[C@@H](O)[C@H](O[C@H]3O[C@H]([C@@H](C)NC)CC[C@H]3N)[C@@H](N)C[C@H]2N)OC[C@]1(C)O (tested in a mixture with another compound),43.8
CCOC(=O)C1=C(N)OC(c2ccccc2)=C(C(=O)OCC)C12C(=O)Nc1ccccc12 (configuration not stated),-0.71
CNC(=O)O/N=C/C(=O)c1ccc(Cl)cc1,-0.86
COc1cccc(Oc2c(C)oc3cc(OC(=O)N(C)C)ccc3c2=O)c1,-0.47
Cc1ccc(NC2=NCCS2)cc1Cl,-1.09
O=c1c2ccccc2nc(/C=C/c2ccccc2F)n1-c1ccccc1,5.99*
O=c1oc2ccccc2c2c1C(c1ccc([N+](=O)[O-])cc1)c1c(c3ccccc3oc1=O)O2,3.68*
CN(C)c1ccc(/C=C/c2nc3ccccc3c(=O)n2-c2ccccc2)cc1,1.83
CC(C)(C)c1ccc(-n2c(=S)[nH]c3ccccc3c2=O)cc1,1.14
CC(=O)OC1CCC2(C)C3CCC4(C)C(OC(C)=O)CCC4C3CC(O)[C@@]2(O)C1 (some centres not stated),0.87
CCCCCc1nc2ccccc2c(=O)n1-c1ccc(O)cc1,0.84
Cc1ccc2[nH]c(=S)n(-c3ccccc3F)c(=O)c2c1,5.28*
CN1C(=O)CN=C(c2ccccc2)c2ccccc21,1.25
CCc1ccc(CNCCc2ccc3c(c2)OCO3)cc1,0.83
c1ccc(CN2CCN(C3CCCCC3)CC2)cc1,3.12*
O=c1oc2ccccc2c2c1C(c1cccc([N+](=O)[O-])c1)c1c(c3ccccc3oc1=O)O2,-0.29
O=C(NC1CC1)C(Cl)(Cl)Cl,0.39
C#CCSc1nc(C)c(Cc2c(F)cccc2Cl)c(OC(=O)N(C)C)n1,-0.05
C[C@]12CC[C@H](O)C[C@H]1CC[C@@H]1[C@@H]2C[C@@H](O)[C@]2(C)[C@@H](C3=CC(=O)OC3)CC[C@]12O,4.45*
